The record followed here is the supplement of paper PMC8269313.

Where a name gives a salt, the structure may show the parent alone.

The assay deals with 4T1. Put plainly: % inhibition of 4T1 cell number vs DMSO control; higher = stronger growth inhibition. The conditions noted are these: 1 µM, 3 days. The method, boiled down:
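In 96-well imaging plates whose edge wells went unused, 3000 4T1-H2B-GFP mouse breast cancer cells per well were seeded in 2% FBS medium onto plastic, denuded lung matrix, mCAF1 fibroblast-derived matrix, Matrigel (15 μg/mL) or 0.2% gelatin. Sixteen hours on, kinase inhibitors went in at 1 μM final for 3 days before formalin fixation, DAPI staining and imaging on an INCell Analyzer 2200. Counting of GFP-positive nuclei gave cell numbers, from which percent inhibition relative to control was derived.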

Setting [1] is: substrate: lung fibroblast-derived matrix.
[2] abbreviates: substrate: mCAF1 fibroblast-derived matrix.

`COc1ccc2c(c1)c1c3c(c4c5ccccc5n(C)c4c1n2CC(O)CN(C)C)C(=O)NC3=O` (stereo not given): the “% inhibition of 4T1 cell number” value (substrate: Matrigel) was -13%; the “% inhibition of 4T1 cell number” value (substrate: gelatin) is -19%; the “% inhibition of 4T1 cell number” value under setting [1] is -1%; the “% inhibition of 4T1 cell number” value under setting [2] stood at 17.9%; the “% inhibition of 4T1 cell number” value (substrate: plastic) is -42.9%.

Consider `CC(C)[C@H](CO)Nc1nc(Nc2cc(N)cc(Cl)c2)c2ncn(C(C)C)c2n1` [Aminopurvalanol A], for which the “% inhibition of 4T1 cell number” value reads like this: (substrate: Matrigel) 77.4%; (substrate: gelatin) 71.6%; under setting [1], -15.7%; under setting [2], 41.1%; (substrate: plastic) 80.1%.

On to `CCCCCCCCCCCCCCCCn1cc[n+](Cc2ccccc2)c1C` [eEF-2 Kinase Inhibitor, NH125], for which the “% inhibition of 4T1 cell number” value turned out to be 81.5% (substrate: Matrigel); 78.5% (substrate: gelatin); 52.8% under setting [1]; 83.2% under setting [2]; 93.2% (substrate: plastic).

As to `NC(=O)c1ccc2nc(-c3ccc(Oc4ccc(Cl)cc4)cc3)[nH]c2c1` [Chk2 Inhibitor II], the “% inhibition of 4T1 cell number” value reads like this: (substrate: Matrigel) -26.7%; (substrate: gelatin) -10.9%; under setting [1], 22.1%; under setting [2], 21.5%; (substrate: plastic) -72.4%.

Consider `Cc1ccc(NC2=CC(=O)c3sc(C)nc3C2=O)cc1` [Cdk4 Inhibitor III], for which the “% inhibition of 4T1 cell number” value was -14.1% (substrate: Matrigel); 30.5% (substrate: gelatin); 99.5% under setting [1]; 12.4% under setting [2]; -21.1% (substrate: plastic).

Consider `O=C1Cc2c([nH]c3ccc(Br)cc23)-c2ccccc2N1` [Kenpaullone], for which the “% inhibition of 4T1 cell number” value was -24.2% (substrate: Matrigel); -0.528% (substrate: gelatin); 23.3% under setting [1]; 25.6% under setting [2]; -48.1% (substrate: plastic).

With `Nc1ncnc2c1c(I)cn2[C@@H]1O[C@H](CO)[C@@H](O)[C@H]1O` [5-Iodotubercidin], the “% inhibition of 4T1 cell number” value by setting is: (substrate: Matrigel) 15.7%; (substrate: gelatin) 59.3%; under setting [1], 7.74%; under setting [2], 34.1%; (substrate: plastic) 24.1%.

As for `CC[C@H](CO)Nc1nc(NCc2ccccc2O)c2ncn(C(C)C)c2n1` [Olomoucine II], the “% inhibition of 4T1 cell number” value stood at 13.3% (substrate: Matrigel); 23.4% (substrate: gelatin); 19.8% under setting [1]; 13.3% under setting [2]; 23.7% (substrate: plastic).

As to `Cc1nc2cc3nc(-c4cccs4)cnc3cc2n1C`, the “% inhibition of 4T1 cell number” value by setting is: (substrate: Matrigel) 47.1%; (substrate: gelatin) -31.4%; under setting [1], -7.74%; under setting [2], -22.1%; (substrate: plastic) 37.6%.

In the case of `O=c1c2ccccc2[nH]c(=S)n1CCN1CCC(=C(c2ccc(F)cc2)c2ccc(F)cc2)CC1` [Diacylglycerol Kinase Inhibitor II], the “% inhibition of 4T1 cell number” value reads like this: (substrate: Matrigel) 8.29%; (substrate: gelatin) -29.1%; under setting [1], -1.99%; under setting [2], -11%; (substrate: plastic) -33.4%.

Take `Cc1cc(C=C2C(=O)C=CC2=O)cc(C)c1O`: the “% inhibition of 4T1 cell number” value is 32.9% (substrate: Matrigel); 68.1% (substrate: gelatin); 10.9% under setting [1]; -26.2% under setting [2]; 32.3% (substrate: plastic).

As for `Nc1n[nH]c(N)c1N=Nc1ccc(O)cc1` [Cdk9 Inhibitor II], the “% inhibition of 4T1 cell number” value runs as follows: (substrate: Matrigel) 11%; (substrate: gelatin) 10.5%; under setting [1], -8.89%; under setting [2], -4.98%; (substrate: plastic) 12%.

In the case of `CCOc1nc(NC(=O)Cc2cc(OC)ccc2OC)cc(N)c1C#N` [JNK Inhibitor VIII], the “% inhibition of 4T1 cell number” value by setting is: (substrate: Matrigel) -7.17%; (substrate: gelatin) 11.6%; under setting [1], -17.8%; under setting [2], 31.4%; (substrate: plastic) -42.5%.

For the compound `NCCCn1cc(C2=C(c3c[nH]c4ccccc34)C(=O)NC2=O)c2ccccc21` [Bisindolylmaleimide III, Hydrochloride], the “% inhibition of 4T1 cell number” value is 50.6% (substrate: Matrigel); 46.1% (substrate: gelatin); 12.7% under setting [1]; -60.9% under setting [2]; 37.2% (substrate: plastic).

As for `Cn1sc(=O)n(Cc2ccccc2)c1=O` [GSK-3b Inhibitor I], the “% inhibition of 4T1 cell number” value (substrate: Matrigel) is -33.1%; the “% inhibition of 4T1 cell number” value (substrate: gelatin) is 10.3%; the “% inhibition of 4T1 cell number” value under setting [1] was 9.49%; the “% inhibition of 4T1 cell number” value under setting [2] was determined as 21.6%; the “% inhibition of 4T1 cell number” value (substrate: plastic) was -62.7%.

Turning to `NS(=O)(=O)c1ccc(N=Nc2c(O)[nH]c3ccc(Br)cc23)cc1` [Cdk2 Inhibitor II], the “% inhibition of 4T1 cell number” value is, setting by setting: (substrate: Matrigel) 14.7%; (substrate: gelatin) 31.6%; under setting [1], -5.54%; under setting [2], 18.1%; (substrate: plastic) -9.24%.

`c1nc2c(NC3CCCCC3)nc(Nc3ccc(N4CCOCC4)cc3)nc2[nH]1` [Reversine]: the “% inhibition of 4T1 cell number” value by setting is: (substrate: Matrigel) 91%; (substrate: gelatin) 89.5%; under setting [1], 7.75%; under setting [2], 85.6%; (substrate: plastic) 63.1%.

For `O=C(c1cc2cc(O)ccc2[nH]1)c1cc2cc(O)ccc2[nH]1` [Flt-3 Inhibitor II], the “% inhibition of 4T1 cell number” value is 13.9% (substrate: Matrigel); 26.6% (substrate: gelatin); 23.8% under setting [1]; 22.7% under setting [2]; -36.1% (substrate: plastic).

With `Nc1ccc(-c2cccc3c(=O)cc(N4CCOCC4)oc23)cc1`, the “% inhibition of 4T1 cell number” value reads like this: (substrate: Matrigel) -40.7%; (substrate: gelatin) -16.5%; under setting [1], -12%; under setting [2], 28.6%; (substrate: plastic) -60.7%.

With `O=C(Nc1ccc(Cl)cc1)c1ccccc1NCc1ccncc1` [VEGF Receptor Tyrosine Kinase Inhibitor II], the “% inhibition of 4T1 cell number” value (substrate: Matrigel) was 28.8%; the “% inhibition of 4T1 cell number” value (substrate: gelatin) is -12.3%; the “% inhibition of 4T1 cell number” value under setting [1] is 79.7%; the “% inhibition of 4T1 cell number” value under setting [2] turned out to be 0.43%; the “% inhibition of 4T1 cell number” value (substrate: plastic) came out at 17.2%.

As for `COc1cc(SC)ccc1C(=O)N1CCC(Cc2ccccc2)CC1` [p38 MAP Kinase Inhibitor VI, JX401], the “% inhibition of 4T1 cell number” value is -31.1% (substrate: Matrigel); 8.59% (substrate: gelatin); -4.09% under setting [1]; 17% under setting [2]; -66.3% (substrate: plastic).

In the case of `Oc1ccc(-c2nc(-c3ccc(F)cc3)c(-c3ccncc3)[nH]2)cc1`, the “% inhibition of 4T1 cell number” value reads like this: (substrate: Matrigel) 19.2%; (substrate: gelatin) 56%; under setting [1], -2.55%; under setting [2], 38.9%; (substrate: plastic) 30.1%.

Regarding `N#CCCc1ccc2c(c1)-c1[nH]c3ccc([N+](=O)[O-])cc3c1CC(=O)N2` [Alsterpaullone, 2-Cyanoethyl], the “% inhibition of 4T1 cell number” value is 55.6% (substrate: Matrigel); 51.8% (substrate: gelatin); -1.58% under setting [1]; 45.1% under setting [2]; 72.9% (substrate: plastic).

With `CC[C@H](CO)Nc1nc(NCc2ccccc2)c2ncn(C(C)C)c2n1` [Roscovitine], the “% inhibition of 4T1 cell number” value runs as follows: (substrate: Matrigel) -1.22%; (substrate: gelatin) 53.1%; under setting [1], -2.74%; under setting [2], 3.56%; (substrate: plastic) -18.8%.

`CO[C@H]1C[C@@H]2CC[C@@H](C)[C@@](O)(O2)C(=O)C(=O)N2CCCC[C@H]2C(=O)O[C@H]([C@H](C)C[C@@H]2CC[C@@H](O)[C@H](OC)C2)CC(=O)[C@H](C)/C=C(\C)[C@@H](O)[C@@H](OC)C(=O)[C@H](C)C[C@H](C)/C=C/C=C/C=C/1C` [Rapamycin]: the “% inhibition of 4T1 cell number” value (substrate: Matrigel) was -18.4%; the “% inhibition of 4T1 cell number” value (substrate: gelatin) is -32%; the “% inhibition of 4T1 cell number” value under setting [1] was -0.258%; the “% inhibition of 4T1 cell number” value under setting [2] was 23.7%; the “% inhibition of 4T1 cell number” value (substrate: plastic) is -50.8%.

For `COc1cccc(-c2cc(=O)c3ccccc3o2)c1N`, the “% inhibition of 4T1 cell number” value was -3.15% (substrate: Matrigel); -1.31% (substrate: gelatin); -10.2% under setting [1]; 25.7% under setting [2]; -41.4% (substrate: plastic).

Regarding `O=C1NCCc2[nH]c(-c3ccnc(-c4cnc5ccccc5c4)c3)cc21` [MK-2 Inhibitor III], the “% inhibition of 4T1 cell number” value is, setting by setting: (substrate: Matrigel) -42.1%; (substrate: gelatin) -5.86%; under setting [1], -4.6%; under setting [2], 4.98%; (substrate: plastic) -48.3%.

With `Brc1c(Br)c(Br)c2n[nH]nc2c1Br` [Casein Kinase II Inhibitor I], the “% inhibition of 4T1 cell number” value (substrate: Matrigel) turned out to be 49.8%; the “% inhibition of 4T1 cell number” value (substrate: gelatin) was 40.2%; the “% inhibition of 4T1 cell number” value under setting [1] was found to be 1.56%; the “% inhibition of 4T1 cell number” value under setting [2] was -30.6%; the “% inhibition of 4T1 cell number” value (substrate: plastic) is 39.4%.
